Assay results published in PubChem BioAssay.
A number with no mark means an inactive call. The list shows a part of the results. Activity calls are given as the source filed them.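 How the source made its calls, unless noted: active means current rise at least 3 SD above the untreated control mean in each of two repeat wells; inactive means the rest.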

Assays:
[1] = biological target: Inward rectifier potassium channel 2 (Mus musculus) (UniProt P35561); test: inhibition of Kir2.1 inward rectifier potassium flux – cell-based, FluxOR thallium flux, duplicate, confirmation (AID 2032;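 active means Primary-screen hit whose thallium flux fell at least 3 control SD below untreated wells in both duplicates, with normal baseline fluorescence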); details: Kir2.1-expressing cells, FluxOR thallium flux fluorescence, at 10 µM; active compounds read low
Chain of Inward rectifier potassium channel 2 (Mus musculus) (P35561 whole entry, looked up): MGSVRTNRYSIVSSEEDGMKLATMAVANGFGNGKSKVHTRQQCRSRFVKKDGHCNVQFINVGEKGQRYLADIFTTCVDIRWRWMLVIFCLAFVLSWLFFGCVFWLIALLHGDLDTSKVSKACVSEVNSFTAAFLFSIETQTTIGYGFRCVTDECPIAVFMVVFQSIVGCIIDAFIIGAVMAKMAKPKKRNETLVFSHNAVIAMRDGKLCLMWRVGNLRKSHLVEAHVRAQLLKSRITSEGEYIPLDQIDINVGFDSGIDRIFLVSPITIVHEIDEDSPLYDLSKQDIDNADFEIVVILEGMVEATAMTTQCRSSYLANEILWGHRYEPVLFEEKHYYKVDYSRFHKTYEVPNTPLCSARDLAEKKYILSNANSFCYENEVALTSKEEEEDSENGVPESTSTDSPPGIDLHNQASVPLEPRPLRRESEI

[2] = parental HEK293 cell activity, no Kir2.1 – FluxOR thallium flux, duplicate, single concentration, counter-screen for Kir2.1 inhibitor project, confirmation (AID 2105;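 active means dye signal at least 3 control SD above or below untreated wells in both duplicates, raw fluorescence within 3, either direction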;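 on FluxOR signal as % of negative control (100 = no effect): percent is based on the flux ratio of peak minus minimum fluorescence over baseline F0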); details: parental HEK293 cells, FluxOR thallium flux fluorescence, at 10 µM; 0% = unstimulated blank wells
[3] = biological target: Voltage-gated inwardly rectifying potassium channel KCNH2 (Homo sapiens) (UniProt Q12809); test: hERG block by Kir2.1 inhibitor candidates – cell-based, thallium flux, counter-screen for Kir2.1 inhibitor project (AID 2236; call rule not given here;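 further: host cells are CHO cells stably expressing hERG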); details: hERG-expressing cells, at 10 µM, active compounds read high
Chain of Voltage-gated inwardly rectifying potassium channel KCNH2 (Homo sapiens) (Q12809 whole entry, looked up): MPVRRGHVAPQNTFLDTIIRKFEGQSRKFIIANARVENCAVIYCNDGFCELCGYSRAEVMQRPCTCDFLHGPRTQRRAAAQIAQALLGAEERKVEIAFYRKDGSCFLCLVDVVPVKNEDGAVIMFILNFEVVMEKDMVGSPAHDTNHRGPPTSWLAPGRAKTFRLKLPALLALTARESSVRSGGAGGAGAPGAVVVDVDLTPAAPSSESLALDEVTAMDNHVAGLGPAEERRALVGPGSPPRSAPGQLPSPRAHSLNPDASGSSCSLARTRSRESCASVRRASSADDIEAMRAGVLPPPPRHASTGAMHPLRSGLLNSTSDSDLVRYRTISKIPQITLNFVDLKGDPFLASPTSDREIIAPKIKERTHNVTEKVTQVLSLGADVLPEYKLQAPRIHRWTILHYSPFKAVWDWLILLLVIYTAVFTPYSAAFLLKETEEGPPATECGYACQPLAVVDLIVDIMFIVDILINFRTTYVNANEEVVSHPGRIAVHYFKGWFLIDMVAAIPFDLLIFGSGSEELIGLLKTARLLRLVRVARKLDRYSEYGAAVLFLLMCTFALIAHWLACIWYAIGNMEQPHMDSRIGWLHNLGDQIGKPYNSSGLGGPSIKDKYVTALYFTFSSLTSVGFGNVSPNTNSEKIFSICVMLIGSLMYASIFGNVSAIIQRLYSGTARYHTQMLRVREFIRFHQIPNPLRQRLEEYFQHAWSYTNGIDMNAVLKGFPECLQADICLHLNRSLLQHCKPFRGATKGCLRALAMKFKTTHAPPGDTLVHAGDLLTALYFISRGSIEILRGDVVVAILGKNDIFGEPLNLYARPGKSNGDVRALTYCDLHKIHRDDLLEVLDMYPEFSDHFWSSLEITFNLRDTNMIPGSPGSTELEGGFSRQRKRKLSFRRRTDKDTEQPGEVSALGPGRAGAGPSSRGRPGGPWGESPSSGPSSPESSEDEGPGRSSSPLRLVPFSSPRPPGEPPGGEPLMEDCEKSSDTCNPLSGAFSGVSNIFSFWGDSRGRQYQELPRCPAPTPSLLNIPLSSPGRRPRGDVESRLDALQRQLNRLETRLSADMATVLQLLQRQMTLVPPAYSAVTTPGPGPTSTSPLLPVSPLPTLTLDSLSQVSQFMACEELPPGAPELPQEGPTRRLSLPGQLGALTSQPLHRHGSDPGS

[4] = biological target: Potassium channel subfamily K member 9 (Homo sapiens) (UniProt Q9NPC2); test: human KCNK9 potassium channel blockers – cell-based, selectivity assay for Kir2.1 inhibitor project (AID 2329; call rule not given here); details: KCNK9-expressing cells, ion flux inhibition; at 10 µM; active compounds read high
[5] = biological target: Short transient receptor potential channel 4 (Mus musculus) (UniProt Q9QUQ5); test: DAMGO-gated TRPC4 membrane potential modulation – cell-based, second specificity screen, HEK293 TRPC4/mu-opioid, selectivity assay for TRPC6 inhibitor project, confirmation (AID 2776;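 active means compounds whose fluorescence signal differed from control wells by over 3 SD, either direction, in both duplicate plates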); details: HEK293 TRPC4/MOR, membrane potential dye fluorescence; at 10 µM; active compounds read high; channel activated by saturating DAMGO dose
Chain of Short transient receptor potential channel 4 (Mus musculus) (Q9QUQ5 whole entry, looked up): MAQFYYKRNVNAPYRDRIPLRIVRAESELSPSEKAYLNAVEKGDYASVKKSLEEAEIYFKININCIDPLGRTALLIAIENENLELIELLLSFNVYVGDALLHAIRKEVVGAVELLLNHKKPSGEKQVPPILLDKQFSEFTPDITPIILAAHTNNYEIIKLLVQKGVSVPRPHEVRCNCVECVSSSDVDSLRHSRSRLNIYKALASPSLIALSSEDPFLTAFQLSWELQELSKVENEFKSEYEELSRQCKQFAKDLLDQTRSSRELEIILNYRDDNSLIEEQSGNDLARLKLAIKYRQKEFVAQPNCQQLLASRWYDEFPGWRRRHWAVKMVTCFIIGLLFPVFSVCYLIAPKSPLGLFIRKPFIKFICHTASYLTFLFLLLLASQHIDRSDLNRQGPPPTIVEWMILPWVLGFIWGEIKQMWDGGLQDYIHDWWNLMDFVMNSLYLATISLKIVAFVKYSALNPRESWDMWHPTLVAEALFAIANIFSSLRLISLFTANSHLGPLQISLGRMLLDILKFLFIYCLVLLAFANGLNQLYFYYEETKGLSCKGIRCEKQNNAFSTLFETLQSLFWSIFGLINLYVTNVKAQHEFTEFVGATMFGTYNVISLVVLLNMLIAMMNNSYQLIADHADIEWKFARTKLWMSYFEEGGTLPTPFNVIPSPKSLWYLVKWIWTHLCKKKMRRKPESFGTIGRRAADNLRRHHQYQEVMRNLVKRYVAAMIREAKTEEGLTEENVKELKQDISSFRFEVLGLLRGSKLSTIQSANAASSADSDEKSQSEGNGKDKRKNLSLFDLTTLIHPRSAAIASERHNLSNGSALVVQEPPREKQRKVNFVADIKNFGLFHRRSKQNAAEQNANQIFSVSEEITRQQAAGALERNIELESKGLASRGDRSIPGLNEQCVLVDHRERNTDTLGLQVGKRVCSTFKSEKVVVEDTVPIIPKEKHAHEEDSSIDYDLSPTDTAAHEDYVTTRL

[6] = test system: transient receptor potential cation channel C4 (TRPC4), mouse; test: membrane potential change in TRPC4 cells – cell-based, HEK293 TRPC4/mu-opioid, membrane potential dye, selectivity assay for TRPC6 inhibitor project, confirmation (AID 2777;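 active means rise or fall in signal beyond 3 SD of buffer-only wells in both replicate plates, either sign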;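 further: integrated kinetic ratio of fluorescence range over baseline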); details: membrane potential fluorescence, at 10 µM
[7] = parental HEK293 depolarization signal interference – cell-based, second counter screen, counter-screen for TRPC6 inhibitor project, confirmation (AID 2779;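 active means membrane potential signal moving either way by over 3 SD of the maximum-effect control, in both duplicate plates, meaning non-specific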); details: parental HEK293 membrane potential dye fluorescence; at 10 µM; maximal acetylcholine challenge after compound addition
[8] = nonspecific voltage dye signal in HEK293 – cell-based, parental HEK293, counter-screen for TRPC6 inhibitor project, confirmation (AID 2780;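 active means membrane potential signal shifting up or down by more than 3 SD of buffer-only wells, on both duplicate plates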;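 on membrane potential signal change: plate controls were buffer EC0 wells for no effect and acetylcholine ECmax wells for full effect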); details: parental HEK293 membrane potential dye fluorescence; at 10 µM
[9] = biological target: Inward rectifier potassium channel 2 (Mus musculus) (UniProt P35561); test: Kir2.1 potassium current inhibition – cell-based, secondary, automated electrophysiology, Kir2.1 inhibitor project (AID 463252; call rule not given here); details: Kir2.1 cells, automated patch-clamp current inhibition; at 25 µM; active compounds read high
[10] = biological target: Short transient receptor potential channel 6 (Mus musculus) (UniProt Q61143); test: blockers of TRPC6 cation channel activity – HEK293 cells, membrane potential dye, duplicate, confirmation (AID 488960;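 active means fluorescence ratio falls more than 5 SD below the full-stimulation control mean, in both duplicate runs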;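 on inhibition: integrated fluorescence ratio of peak minus minimum over baseline after agonist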); details: ACh-evoked depolarization, at 10 µM; active compounds read high
Chain of Short transient receptor potential channel 6 (Mus musculus) (Q61143 whole entry, looked up): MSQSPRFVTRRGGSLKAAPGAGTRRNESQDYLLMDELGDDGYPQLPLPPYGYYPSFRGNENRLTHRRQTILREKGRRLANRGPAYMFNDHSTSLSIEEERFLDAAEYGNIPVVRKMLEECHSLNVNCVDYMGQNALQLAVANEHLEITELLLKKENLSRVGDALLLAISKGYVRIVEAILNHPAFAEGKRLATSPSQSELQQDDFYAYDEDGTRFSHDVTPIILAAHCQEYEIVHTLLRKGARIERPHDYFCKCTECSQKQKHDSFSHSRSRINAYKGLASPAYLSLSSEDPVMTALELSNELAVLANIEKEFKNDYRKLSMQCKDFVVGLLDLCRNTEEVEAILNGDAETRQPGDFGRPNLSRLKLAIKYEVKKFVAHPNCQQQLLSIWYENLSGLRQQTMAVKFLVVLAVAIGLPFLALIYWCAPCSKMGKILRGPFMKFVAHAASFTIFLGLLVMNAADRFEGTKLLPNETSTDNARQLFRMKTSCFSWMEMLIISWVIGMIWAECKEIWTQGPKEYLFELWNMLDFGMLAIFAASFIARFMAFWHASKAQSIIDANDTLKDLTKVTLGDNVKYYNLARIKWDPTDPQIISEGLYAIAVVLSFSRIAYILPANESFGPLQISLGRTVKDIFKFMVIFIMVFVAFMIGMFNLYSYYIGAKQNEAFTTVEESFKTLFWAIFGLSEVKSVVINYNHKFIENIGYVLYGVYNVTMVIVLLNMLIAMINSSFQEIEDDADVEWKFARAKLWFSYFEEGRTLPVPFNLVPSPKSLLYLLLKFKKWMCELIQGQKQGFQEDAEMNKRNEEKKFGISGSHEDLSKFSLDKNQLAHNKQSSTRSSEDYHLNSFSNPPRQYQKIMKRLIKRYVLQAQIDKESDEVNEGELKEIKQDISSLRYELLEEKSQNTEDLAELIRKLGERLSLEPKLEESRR

[11] = biological target: Short transient receptor potential channel 6 (Mus musculus) (UniProt Q61143); test: mouse TRPC6 channel activators, confirmation, HEK293 cells, membrane potential dye, duplicate (AID 488961;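 active means ratio signal rise beyond 5 SD above unstimulated control wells' mean, seen in both duplicate runs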); details: HEK293-TRPC6 membrane potential dye fluorescence, FDSS; at 10 µM
[12] = parental CHO-K1 cell activation, no KCNQ2 – FluxOR thallium flux, duplicate, counter-screen for KCNQ2 potentiator project, confirmation (AID 2282;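 active means signal rise of at least 3 SD above the untreated control mean, in both duplicate wells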;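 further: counter screen of KCNQ2 potentiator hits so any rise reflects channel-independent effects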); details: parental CHO-K1 cells, FluxOR thallium flux fluorescence; at 10 µM; active compounds read high; zero = vehicle mean+3SD, 100% = vehicle-minus-blank window
[13] = biological target: Potassium voltage-gated channel subfamily KQT member 1 (Homo sapiens) (UniProt P51787); test: KCNQ1 activation in stable CHO cells – cell-based, FluxOR thallium flux, selectivity assay for KCNQ2 potentiator project, confirmation (AID 2283;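 active means fluorescence ratio rise of at least 3 SD of vehicle wells above their mean, in both replicate wells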;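 further: 0% = vehicle mean plus 3 SD and 100% = vehicle minus unstimulated blank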); details: FluxOR thallium flux fluorescence, at 10 µM, active compounds read high, beyond 3SD, as % of vehicle-control signal
Chain of Potassium voltage-gated channel subfamily KQT member 1 (Homo sapiens) (P51787 whole entry, looked up): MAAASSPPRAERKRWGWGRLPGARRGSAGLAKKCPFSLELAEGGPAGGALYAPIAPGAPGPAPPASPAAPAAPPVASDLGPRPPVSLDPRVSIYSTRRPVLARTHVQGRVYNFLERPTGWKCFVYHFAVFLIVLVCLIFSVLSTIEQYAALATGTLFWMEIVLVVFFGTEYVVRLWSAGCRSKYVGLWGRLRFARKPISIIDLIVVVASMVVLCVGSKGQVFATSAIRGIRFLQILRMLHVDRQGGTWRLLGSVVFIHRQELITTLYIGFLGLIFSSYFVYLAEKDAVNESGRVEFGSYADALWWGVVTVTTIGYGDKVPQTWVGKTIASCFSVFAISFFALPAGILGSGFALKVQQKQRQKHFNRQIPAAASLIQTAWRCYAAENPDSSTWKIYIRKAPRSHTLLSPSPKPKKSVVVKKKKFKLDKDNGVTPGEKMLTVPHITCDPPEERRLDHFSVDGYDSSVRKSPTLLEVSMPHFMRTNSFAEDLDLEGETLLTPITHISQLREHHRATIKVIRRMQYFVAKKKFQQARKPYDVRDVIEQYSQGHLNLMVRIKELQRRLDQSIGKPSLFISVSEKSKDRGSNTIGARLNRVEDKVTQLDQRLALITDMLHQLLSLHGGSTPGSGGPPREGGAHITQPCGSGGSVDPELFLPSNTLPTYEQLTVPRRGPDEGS

[14] = biological target: Potassium voltage-gated channel subfamily KQT member 2 (Rattus norvegicus) (UniProt O88943); test: KCNQ2 potassium channel activity enhancers – cell-based, CHO, FluxOR thallium flux, duplicate, confirmation (AID 2287;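 active means fluorescence ratio rising 3 SD or more over the vehicle control mean in both replicates, plus primary screen hit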;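 further: peak minus minimum thallium fluorescence divided by baseline after K/Tl stimulus; 0% = vehicle mean plus 3 SD and 100% = vehicle minus unstimulated blank difference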); details: CHO-KCNQ2 cells, FluxOR thallium flux fluorescence; at 10 µM; active compounds read high
[15] = biological target: Potassium voltage-gated channel subfamily KQT member 1 (Homo sapiens) (UniProt P51787); test: KCNQ1 activators by electrophysiology – IonWorks patch clamp, KCNQ1-CHO cells, orthogonal assay for KCNQ1 potentiator project, confirmation (AID 493184); details: automated patch clamp current, at 10 µM
[16] = nonspecific voltage dye response without TRPC6 – cell-based, parental HEK293, counter-screen for TRPC6 modulator project, confirmation (AID 488924;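 active means membrane potential signal moves up or down beyond 5 SD from buffer-only wells, on both duplicate plates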); details: parental HEK293, membrane potential dye fluorescence; at 10 µM
[17] = membrane potential response modulators in host HEK293 cells – cell-based, second counter-screen, parental HEK293, membrane potential dye, counter-screen for TRPC6 modulator project, confirmation (AID 488926;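 active means membrane potential signal drops by more than 5 SD from the mean control signal, in both duplicate plates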;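 on inhibition: plate controls were acetylcholine ECmax control wells for no effect and buffer only wells for full effect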); details: parental HEK293, membrane potential dye fluorescence, at 10 µM, after compound, maximal acetylcholine stimulation; active compounds read high
[18] = test system: Transient receptor potential cation channel subfamily C member 4 (mouse); test: off-target membrane potential effects via mouse TRPC4 – cell-based, HEK293 TRPC4/mu-opioid, membrane potential dye, selectivity assay for TRPC6 modulator project, confirmation (AID 488927;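 active means membrane potential signal moved up or down beyond 5 SD of buffer control wells, in both duplicate plates, actives on both sides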;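 on percent change from control (negative = decrease, positive = increase): plate controls were assay buffer wells for no effect and DAMGO maximal-effect wells for full effect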); details: membrane potential fluorescence, at 10 µM
[19] = test system: TRPC4 (transient receptor potential cation channel C4), mouse; test: DAMGO-evoked mouse TRPC4 response blockade – cell-based, second screen, HEK293 TRPC4/mu-opioid, membrane potential dye, selectivity assay for TRPC6 modulator project, confirmation (AID 488928;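 active means drop in membrane potential signal beyond 5 SD of the control wells in both duplicate plates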;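 further: TRPC4 counter screen for TRPC6 hits run under conditions tuned for TRPC6 not TRPC4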); details: membrane potential dye fluorescence, at 10 µM, stimulated with maximal-effect DAMGO; active compounds read high
[20] = biological target: Potassium voltage-gated channel subfamily E member 1 (Homo sapiens) + Potassium voltage-gated channel subfamily KQT member 1 (Homo sapiens) (UniProt P15382+P51787); test: KCNQ1-E1 channel activation – thallium flux, CHO-K1 KCNQ1/E1 cells, selectivity assay for KCNQ1 potentiator project, confirmation (AID 493186;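 active means mean duplicate activation above the buffer control mean plus 5 SD of those controls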); details: FluxOR thallium flux, at 10 µM
Chain of Potassium voltage-gated channel subfamily E member 1 (Homo sapiens) + Potassium voltage-gated channel subfamily KQT member 1 (Homo sapiens) (P51787 whole entry, looked up): as the sequence (P51787 whole entry, looked up) above

SMILES: CCOc1cccc(=NC2CCCCC2)c2c(C)[nH]c(C)c12
- Tl flux remaining, % of negative control (active compounds read low) [1]: 46.5% (active)
- outcome [2]: inactive
- inhibition [3]: 74% (active)
- inhibition [4]: 48% (active)
- inhibition [5]: 56% (active)
- activity change, negative = inhibition [6]: -8.98% (active)
- signal change vs control [7]: -3.5% (active)
- membrane potential signal change [8]: -146% (active)
- inhibition [9]: 13.9% (active)
- outcome [10]: inactive
- outcome [11]: inactive

SMILES: COc1ccc(Br)cc1CNCCc1cccc(Cl)c1
- Tl flux remaining, % of negative control (active compounds read low) [1]: 15.5% (active)
- outcome [2]: inactive

SMILES: COc1cc(-n2c(=S)[nH]c3ccc(C)cc3c2=O)c(Cl)cc1Cl
- outcome [1]: inactive
- outcome [2]: inactive
- activity increase over 3SD of controls [12]: 2.8% (active)
- activation over 3SD threshold [13]: -13.6%
- potentiation, less the hit threshold [14]: 1.9% (active)
- outcome [15]: inactive

SMILES: c1ccc(C2NCc3ccccc3-n3cccc32)cc1 (stereo not drawn)
- Tl flux remaining, % of negative control (active compounds read low) [1]: 52% (active)
- outcome [2]: inactive

SMILES: Fc1ccc(N2CCN(Cc3ccc4c(c3)OCO4)CC2)cc1
- Tl flux remaining, % of negative control (active compounds read low) [1]: 36.5% (active)
- outcome [2]: inactive

SMILES: CNCC(O)c1cc(F)c(OCc2ccccc2)c(OCc2ccccc2)c1F (stereo not drawn)
- Tl flux remaining, % of negative control (active compounds read low) [1]: 34.5% (active)
- FluxOR signal as % of negative control (100 = no effect) [2]: 74% (active)

SMILES: CC1=CC(=Cc2sc3ccccc3[n+]2C)C=C(C)O1
- outcome [16]: inactive
- inhibition [17]: 131% (active)
- outcome [18]: inactive
- outcome [19]: inactive
- inhibition [10]: 73% (active)
- outcome [11]: inactive

SMILES: CC1(C)Cc2c(C#N)c(N3CCNCC3)nc(-c3ccco3)c2CS1
- outcome [16]: inactive
- outcome [17]: inactive
- percent change from control (negative = decrease, positive = increase) [18]: -14.5% (active)
- inhibition [19]: 76.5% (active)
- inhibition [10]: 62.5% (active)
- outcome [11]: inactive

SMILES: CN1CCN(c2cc(N3CCNCC3)ccc2[N+](=O)[O-])CC1
- membrane potential signal change [16]: -426% (active)
- inhibition [17]: 102% (active)
- percent change from control (negative = decrease, positive = increase) [18]: -68% (active)
- inhibition [19]: 66.5% (active)
- inhibition [10]: 72.5% (active)
- outcome [11]: inactive

SMILES: O=C(c1ccc(-c2ccccc2)cc1)C1CCCN(Cc2ccn[nH]2)C1 (stereo not drawn)
- outcome [15]: inactive

SMILES: CCCCCCCCCCCCn1ccc(=N)cc1
- inhibition [5]: 66% (active)
- activity change, negative = inhibition [6]: -9.73% (active)
- outcome [7]: inactive
- membrane potential signal change [8]: -166% (active)
- inhibition [10]: 56.1% (active)
- outcome [11]: inactive

SMILES: O=C(O)c1cccc2c1NC(c1cccc([N+](=O)[O-])c1)C1CC(Sc3ccccc3[N+](=O)[O-])C(Cl)C21 (stereo not drawn)
- outcome [15]: inactive

SMILES: COc1cccc(-c2nc3ccc(N4CCN(C)CC4)cc3[nH]2)c1
- inhibition [5]: 74% (active)
- outcome [6]: inactive
- outcome [7]: inactive
- outcome [8]: inactive
- outcome [10]: inactive
- outcome [11]: inactive

SMILES: O=C(CCCN1CCC2(CC1)C(=O)NCN2c1ccccc1)c1ccc(F)cc1
- outcome [15]: inactive

SMILES: CNc1ccc2oc(C[C@H]3O[C@@]4(CC[C@H]3C)O[C@H]([C@H](C)C(=O)c3ccc[nH]3)[C@H](C)C[C@H]4C)nc2c1C(=O)O
- outcome [15]: inactive

SMILES: CC(=NCc1ccc(F)cc1)c1c(O)n(C)c(=O)n(C)c1=O
- outcome [15]: inactive

SMILES: c1ccc2c(c1)Sc1ccccc1N2CC1CN2CCC1CC2 (stereo not drawn)
- outcome [15]: inactive

SMILES: Cc1ccc(C[n+]2c(-c3ccc(C)cc3)cc(-c3ccc(C)cc3)cc2-c2ccc(C)cc2)cc1
- outcome [15]: inactive

SMILES: CNC(=O)NC(O)C(Cl)(Cl)Cl (stereo not drawn)
- outcome [15]: inactive

SMILES: CN1CC(C(=O)c2ccccc2)C(c2ccccc2)C1 (stereo not drawn)
- outcome [15]: inactive

SMILES: N#CCCn1cc(C(=O)Nc2ccccc2Cl)c(-c2ccc(F)cc2)n1
- outcome [15]: inactive

SMILES: Cc1nc2ccccc2c(=O)n1/N=C/c1cc(Br)cc(Br)c1O
- outcome [15]: inactive

SMILES: Cn1cccc1/C=C1/C(=O)NC(=S)N(Cc2ccc(F)cc2)C1=O
- outcome [15]: inactive
- outcome [20]: inactive

SMILES: COc1ccccc1N(CC(=O)NC1CCCC1)C(=O)c1cnn(C(C)C)c1
- outcome [15]: inactive

SMILES: C/C1=C\[C@@H](C)C/C=C/[C@H]2[C@@H]3O[C@]3(C)[C@@H](C)[C@H]3[C@H](Cc4c[nH]c5ccccc45)NC(=O)[C@]32C(=O)/C=C/C(=O)[C@@H]1O
- outcome [15]: inactive
- outcome [20]: inactive

SMILES: CCOc1cc(CNCCc2c[nH]c3ccccc23)cc(Cl)c1OCC
- outcome [15]: inactive
- outcome [20]: inactive
